Source: PubChem BioAssay (NCATS)
Results filed as inconclusive are left out. Calls of active or inactive are those of the source. Calls come from the whole dose curve; as a rule, active = well fitted curve in the direction sought with a large enough effect; inconclusive = small, poorly fitted or top-dose-only effect, or another doubt; inactive = no such curve, though single readings can be large; an effect the other way counts as inactive or inconclusive.

Key:
[1] = NS1 protein of Zika virus - qHTS assay to identify small molecule inhibitors in human HEK 293 cells (AID 1347053); note: series mostly up to about 46 µM; nearly all actives have a fitted effect of over 55% in size
Summary of the method: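 TR-FRET signal from two anti-ZIKV NS1 antibodies quantified NS1 in HEK 293 cells 24 h after MR766 infection at MOI = 0.5; compounds were added 1 h before virus. Uninfected cells and infected cells defined the NS1 normalization range.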

[2] = qHTS of pediatric cancer cell lines to identify multiple opportunities for drug repurposing: Primary screen for TC32 cells (AID 1347089); note: nearly all actives have a fitted effect of over 60% in size; note: potency is the fitted concentration of half-maximal effect
Summary of the method: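 In the primary qHTS, MIPE compounds were tested at 11 concentrations (0.78 nM to 46 µM) and NPC compounds at 8 (0.59 nM to 46 µM) on TC32 cells for 48 h. CellTiter-Glo luminescence gave viability.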

[3] = qHTS of pediatric cancer cell lines to identify multiple opportunities for drug repurposing: Primary screen for DAOY cells (AID 1347090); note: nearly all actives have a fitted effect of over 55% in size; note: potency is the fitted concentration of half-maximal effect
Summary of the method: (§1)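 Eight- or eleven-point concentration series, 48 h treatment at 37 degrees C in growth media; readout CellTiter-Glo luminescence. Potency and efficacy were taken from the concentration-response curves.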

[4] = qHTS of pediatric cancer cell lines to identify multiple opportunities for drug repurposing: Primary screen for SJ-GBM2 cells (AID 1347091); note: potency is the fitted concentration of half-maximal effect
Summary of the method: as §1

[5] = qHTS of pediatric cancer cell lines to identify multiple opportunities for drug repurposing: Primary screen for SK-N-MC cells (AID 1347093); note: potency is the fitted concentration of half-maximal effect
Summary of the method: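 Metabolically active cells were quantified by ATP-dependent luminescence (CellTiter-Glo, 15 min at room temperature) following 48 h treatment. Cells had been plated at 500-1,000 per well and settled for 5 h beforehand.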

[6] = qHTS of pediatric cancer cell lines to identify multiple opportunities for drug repurposing: Primary screen for BT-37 cells (AID 1347094); note: potency is the fitted concentration of half-maximal effect
Summary of the method: (§2)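 Luminescence from CellTiter-Glo served as readout of metabolically active cells after 48 h compound exposure. Titrations: MIPE 11-point, from 0.78 nM; NPC 8-point, from 0.59 nM (final). Concentration-response curves came straight from the primary screen.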

[7] = qHTS of pediatric cancer cell lines to identify multiple opportunities for drug repurposing: Primary screen for NB-EBc1 cells (AID 1347095); note: potency is the fitted concentration of half-maximal effect
Summary of the method: as §2

[8] = qHTS of pediatric cancer cell lines to identify multiple opportunities for drug repurposing: Primary screen for U-2 OS cells (AID 1347096); note: nearly all actives have a fitted effect of over 50% in size
Summary of the method: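 Cells (500-1,000/well) in growth media were settled 5 h at 37 degrees C, then given compounds for 48 h. Viability was read as CellTiter-Glo luminescence. Primary runs used MIPE at 11 points (0.78 nM-46 µM) and NPC at 8 points (0.59 nM-46 µM); follow-ups used 11 points.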

[9] = qHTS of pediatric cancer cell lines to identify multiple opportunities for drug repurposing: Primary screen for Saos-2 cells (AID 1347097); note: nearly all actives have a fitted effect of over 40% in size; note: potency is the fitted concentration of half-maximal effect
Summary of the method: as §2

[10] = qHTS of pediatric cancer cell lines to identify multiple opportunities for drug repurposing: Primary screen for SK-N-SH cells (AID 1347098); note: nearly all actives have a fitted effect of over 65% in size; note: potency is the fitted concentration of half-maximal effect
Summary of the method: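 Cells (500-1,000/well) rested 5 h, then received compounds for 48 h; metabolically active cells were measured by CellTiter-Glo luminescence. Final concentrations spanned up to 46 µM (MIPE, 11-point) or 0.59 nM-46 µM (NPC, 8-point) in primary screens, 11-point in follow-ups.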

[11] = qHTS of pediatric cancer cell lines to identify multiple opportunities for drug repurposing: Primary screen for A673 cells (AID 1347092); note: nearly all actives have a fitted effect of over 45% in size; note: potency is the fitted concentration of half-maximal effect
Summary of the method: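 48 h compound exposure, A673, 500-1,000 cells/well, 37 degrees C/5% CO2. MIPE: 11-point, 0.78 nM-46 µM; NPC: 8-point, 0.59 nM-46 µM (final). Readout CellTiter-Glo luminescence after 15 min RT.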

Measured: Potency

C[C@@H](O)[C@H]1C(=O)N2C(C(=O)OCOC(=O)C(C)(C)C)=C(SC3CN(C4=NCCS4)C3)[C@H](C)[C@H]12
not listed: [11]
inactive: all other assays above

CN(C)CCN(Cc1ccc(Cl)cc1)c1ccccn1
active: [3] 29.6 µM | [11] 18.7 µM | [5] 10.5 µM
not listed: [7] | [10]
inactive: all other assays above

C[C@H]1COC2=C1C(=O)C(=O)c1c2ccc2c1CCCC2(C)C
active: [4] 20.9 µM | [9] 5.9 µM
not listed: [5] | [6] | [7]
inactive: all other assays above

CCCCCOC(=O)Nc1nc(=O)n([C@@H]2O[C@H](C)[C@@H](O)C2O)cc1F (stereo partly drawn)
not listed: [3] | [5] | [9]
inactive: all other assays above

CC(=O)OCC(=O)[C@@]1(O)CC[C@H]2[C@@H]3CCC4=CC(=O)C=C[C@]4(C)[C@@H]3[C@@H](O)C[C@@]21C
inactive: all assays above

Cc1cnc(-c2cc(N3CCN(C(=O)CCS(C)(=O)=O)CC3)ncc2Cl)c(C)c1
active: [11] 4.69 µM | [5] 16.6 µM
not listed: [6] | [10]
inactive: all other assays above

COc1ccc2nc3cc(Cl)ccc3c(Nc3cc(CN4CCCC4)c(O)c(CN4CCCC4)c3)c2n1
inactive: [1] | [2] | [3] | [8] | [9]

CCNC(=O)Nc1ccc(Oc2ncnc(N)c2C=NOC)cc1Cl
active: [4] 5.26 µM | [5] 4.69 µM | [7] 2.64 µM
not listed: [9] | [11]
inactive: all other assays above

CNC1[C@H](O)C(O[C@@H]2C(O)C(O[C@H]3O[C@H]([C@@H](C)NC)CC[C@H]3N)[C@@H](N)C[C@H]2N)OC[C@]1(C)O (stereo partly drawn)
not listed: [8]
inactive: all other assays above

O=C(O)Cc1cccc(OCCCN(Cc2cccc(C(F)(F)F)c2Cl)CC(c2ccccc2)c2ccccc2)c1
inactive: [1] | [2] | [8] | [9]
active: [3] 14.8 µM | [4] 23.5 µM | [11] 23.5 µM | [5] 6.62 µM | [6] 27.3 µM | [7] 23.5 µM | [10] 19.2 µM

COc1c(C)cnc(Cn2cnc3c(Cl)nc(N)nc32)c1C
inactive: [1] | [9]
active: [2] 1.17 µM | [4] 0.296 µM | [11] 0.235 µM | [5] 0.132 µM | [7] 0.118 µM | [10] 0.341 µM
